Inconclusive results are not listed. Unmarked numbers belong to inactive results. Activity calls are given as the source filed them. Calls come from the whole dose curve; as a rule, active = well fitted curve in the direction sought with a large enough effect; inconclusive = small, poorly fitted or top-dose-only effect, or another doubt; inactive = no such curve, though single readings can be large; an effect the other way counts as inactive or inconclusive.

Potency, activation and activity change, negative = inhibition data for 22 molecules are collected here from PubChem BioAssay (NCATS).

Test [1] deals with Rap guanine nucleotide exchange factor 3 (Homo sapiens) (UniProt O95398). As to the kind of experiment: Confirmatory qHTS for antagonist of cAMP-regulated guanine nucleotide exchange factor 3 (EPAC1) (AID 1645880). Note: nearly all actives have a fitted effect of over 55% in size. Note: potency is the fitted concentration of half-maximal effect. In outline:
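Nucleotide exchange uses 100 nM EPAC1, 250 nM RAP1B-BODIPY-GDP and 50 uM GDP, with compounds in a concentration-titration series. After 5 min at room temperature, fluorescence (480 nm ex/540 nm em) is read every 5 min for 30 min. Data are normalized to control ATA and DMSO.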
(In qHTS, concentration-response curves come from the screen itself.)

The target is the same in test [2]. The test can be described thus: Confirmatory qHTS for agonist of cAMP-regulated guanine nucleotide exchange factor 3 (EPAC1) (AID 1645881).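 For activation: EPAC1 catalysed release of BODIPY-GDP from Rap1B seen as fluorescence loss; 100% = effect of cAMP agonist control.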 Note: nearly all actives have a fitted effect of over 75% in size. Note: potency is the fitted concentration of half-maximal effect.
Test [3] has as its target Rap guanine nucleotide exchange factor 4 (Homo sapiens) (UniProt Q8WZA2). As to the kind of experiment: Confirmatory qHTS for agonist of cAMP-regulated guanine nucleotide exchange factor 4 (EPAC2) (AID 1645884). For activation: % is set by controls: 0 for no effect and ±100 for the full control effect.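 Note: nucleotide exchange releases bodipy-GDP from Rap1 and this lowers its fluorescence; nearly all actives have a fitted effect of over 65% in size.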 Note: potency is the fitted concentration of half-maximal effect.
Test [4] has the same target. As to the kind of experiment: Confirmatory qHTS for antagonist of cAMP-regulated guanine nucleotide exchange factor 4 (EPAC2) (AID 1645885). For activity change, negative = inhibition: % is set by controls: 0 for no effect and ±100 for the full control effect. Note: nearly all actives have a fitted effect of over 25% in size. Note: potency is the fitted concentration of half-maximal effect.
The target in test [5] is Rap guanine nucleotide exchange factor 3 (Homo sapiens) (UniProt O95398). As to the kind of experiment: Counterscreen qHTS for antagonist of cAMP-regulated guanine nucleotide exchange factor 3 (EPAC1) (AID 1645888).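 Note: fluorescence loss as bound BODIPY-GDP is released from Rap1B; % of control where 0% means no effect.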 In outline: (§1)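 Rap1B–BODIPY-GDP (250 nM) with 50 uM GDP; compounds pin-transferred to 9.74 nM–152 uM final (activator) or from 7.32 nM upwards (inhibitor). Fluorescence Ex/Em 480/540 nm read at 5 and 30 min, then after adding cAMP or buffer, at room temperature.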
Sequence of Rap guanine nucleotide exchange factor 3 (Homo sapiens) (O95398 whole entry, looked up): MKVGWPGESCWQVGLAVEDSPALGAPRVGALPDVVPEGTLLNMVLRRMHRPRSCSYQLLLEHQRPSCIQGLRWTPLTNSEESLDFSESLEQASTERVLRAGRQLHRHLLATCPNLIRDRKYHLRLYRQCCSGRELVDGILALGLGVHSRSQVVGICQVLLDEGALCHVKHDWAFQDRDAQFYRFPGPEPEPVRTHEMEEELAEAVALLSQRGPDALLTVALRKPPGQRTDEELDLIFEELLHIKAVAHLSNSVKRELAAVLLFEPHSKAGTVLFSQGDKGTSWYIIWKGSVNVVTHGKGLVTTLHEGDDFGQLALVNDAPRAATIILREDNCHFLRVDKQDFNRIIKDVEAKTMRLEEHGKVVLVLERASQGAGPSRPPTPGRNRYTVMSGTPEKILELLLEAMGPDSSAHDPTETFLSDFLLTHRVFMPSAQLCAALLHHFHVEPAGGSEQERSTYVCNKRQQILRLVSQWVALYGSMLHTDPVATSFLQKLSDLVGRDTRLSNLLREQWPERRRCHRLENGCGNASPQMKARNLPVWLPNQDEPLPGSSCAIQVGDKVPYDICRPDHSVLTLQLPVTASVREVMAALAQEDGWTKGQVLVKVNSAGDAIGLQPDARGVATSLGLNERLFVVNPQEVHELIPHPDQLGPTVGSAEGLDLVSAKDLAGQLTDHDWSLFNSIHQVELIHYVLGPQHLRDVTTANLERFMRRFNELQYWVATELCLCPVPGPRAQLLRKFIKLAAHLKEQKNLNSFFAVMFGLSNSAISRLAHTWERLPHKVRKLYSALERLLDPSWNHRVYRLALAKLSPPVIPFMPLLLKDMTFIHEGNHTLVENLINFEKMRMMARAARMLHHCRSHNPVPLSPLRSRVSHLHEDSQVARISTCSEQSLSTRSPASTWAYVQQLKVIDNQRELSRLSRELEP
(A counterscreen serves to expose hits that act by an unwanted route or on another target.)

For test [6] the target is unchanged. The test can be described thus: Counterscreen qHTS for agonist of cAMP-regulated guanine nucleotide exchange factor 3 (EPAC1) (AID 1645889). For activation: % of control where 0% means no effect. Note: nearly all actives have a fitted effect of over 40% in size. Note: potency is the fitted concentration of half-maximal effect. The method, boiled down: as §1

Sequence of Rap guanine nucleotide exchange factor 4 (Homo sapiens) (Q8WZA2 whole entry, looked up): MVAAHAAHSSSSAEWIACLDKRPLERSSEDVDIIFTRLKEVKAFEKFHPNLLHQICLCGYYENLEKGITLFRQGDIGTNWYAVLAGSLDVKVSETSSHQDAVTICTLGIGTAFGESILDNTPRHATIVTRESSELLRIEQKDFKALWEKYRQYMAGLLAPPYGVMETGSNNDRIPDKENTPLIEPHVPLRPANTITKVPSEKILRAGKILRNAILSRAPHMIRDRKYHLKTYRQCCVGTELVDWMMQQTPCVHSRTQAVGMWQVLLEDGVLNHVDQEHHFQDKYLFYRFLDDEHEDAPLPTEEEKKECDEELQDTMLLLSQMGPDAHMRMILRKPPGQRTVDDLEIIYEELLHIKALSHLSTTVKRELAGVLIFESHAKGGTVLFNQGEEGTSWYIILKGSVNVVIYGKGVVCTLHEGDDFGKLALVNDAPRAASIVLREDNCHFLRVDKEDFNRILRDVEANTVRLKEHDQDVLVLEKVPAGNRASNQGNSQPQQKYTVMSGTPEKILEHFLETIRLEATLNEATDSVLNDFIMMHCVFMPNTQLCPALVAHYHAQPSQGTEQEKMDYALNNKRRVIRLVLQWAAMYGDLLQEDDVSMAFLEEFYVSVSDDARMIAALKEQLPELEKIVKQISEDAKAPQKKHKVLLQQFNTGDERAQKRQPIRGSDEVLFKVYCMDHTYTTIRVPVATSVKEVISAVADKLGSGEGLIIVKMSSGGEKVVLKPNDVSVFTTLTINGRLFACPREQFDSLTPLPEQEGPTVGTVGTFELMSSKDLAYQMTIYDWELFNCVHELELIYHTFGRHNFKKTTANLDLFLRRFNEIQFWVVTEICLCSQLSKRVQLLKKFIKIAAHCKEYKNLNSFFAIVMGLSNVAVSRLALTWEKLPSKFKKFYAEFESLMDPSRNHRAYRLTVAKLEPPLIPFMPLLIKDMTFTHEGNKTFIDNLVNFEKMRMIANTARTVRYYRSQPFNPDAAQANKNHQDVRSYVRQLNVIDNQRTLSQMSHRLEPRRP

Turning to `CCOc1ccccc1C(=O)N(Cc1cccs1)c1ccc(Cl)cc1`, the Potency entry in test [1], in test [2], in test [3], in test [4], in test [5] and in test [6] was “inactive” throughout.

As for `COC(=O)c1cc2occc2n1Cc1ccc(F)cc1Cl`, the Potency entry in test [1], in test [2], in test [3], in test [4], in test [5] and in test [6] was “inactive” throughout.

As for `CCCN1C(=O)c2cc(C(=O)Nc3ccccc3CC)ccc2C1O` (configuration not stated), the Potency result in test [1], in test [2], in test [3], in test [4], in test [5] and in test [6] was “inactive” in each case.

Turning to `CN(C)c1ccccc1C(=O)N1CCCC(C(=O)c2ccc3ccccc3c2)C1` (configuration not stated), the Potency entry in test [1], in test [2] and in test [4] was “inactive” throughout. The activation in test [3] was 10.4% [at 17.1 µM, percent relative to cAMP agonist control]; in test [6], 21.4% [at 30.8 µM]. Also, in test [5], the activity change, negative = inhibition was -1.02% [at 30.8 µM].

Consider `CCCc1cc2c(cc1N(C)S(=O)(=O)c1ccccc1)OCO2`, for which the Potency result in test [1], in test [2], in test [3], in test [4], in test [5] and in test [6] was “inactive” in each case.

Take `COC(=O)c1cn(C(=O)c2cc(OC)c(OC)c(OC)c2)c2ccccc12`: the Potency result in test [1], in test [2], in test [3], in test [4], in test [5] and in test [6] was “inactive” throughout.

Take `CCOC(=O)C1=CCN(S(=O)(=O)c2ccc(C)cc2)C1c1cccs1` (configuration not stated): the Potency entry in test [1], in test [2] and in test [4] was “inactive” each time. Moreover, the activation in test [3] was 5.63% [at 17.1 µM, percent relative to cAMP agonist control]; in test [6], 22.8% [at 30.8 µM]. Further, in test [5], the activity change, negative = inhibition was 6.49% [at 30.8 µM].

As for `CN(Cc1ccccc1)S(=O)(=O)c1ccc(Cl)c(C(=O)NCc2ccncc2)c1`, the Potency result in test [1], in test [2], in test [3], in test [4], in test [5] and in test [6] was “inactive” each time.

Turning to `COc1cccc(C2c3[nH]c4ccccc4c3CCN2Cc2ncc[nH]2)c1` (configuration not stated), the Potency entry in test [1], in test [2] and in test [4] was “inactive” throughout. The activation in test [3] is 1.64% [at 17.1 µM, percent relative to cAMP agonist control]; in test [6] it was 15.1% [at 30.8 µM]. Besides, in test [5], the activity change, negative = inhibition was -8.75% [at 30.8 µM].

For `CCN(CC(=O)Nc1ccccc1C(F)(F)F)C(=O)CCOc1ccccc1C`, the Potency entry in test [1], in test [2] and in test [4] was “inactive” throughout. Also, the activation in test [3] is -3.64% [at 17.1 µM, percent relative to cAMP agonist control]; in test [6], 1.11% [at 30.8 µM]. For the same molecule, the activity change, negative = inhibition in test [5] is -14% [at 30.8 µM].

`O=C(COc1ccc2ccccc2c1)Nc1cccc(C(=O)Nc2ccccc2C(=O)O)c1`: the Potency is 33.8 µM (active) in test [1] and 47.8 µM (active) in test [4]. Moreover, the Potency result in test [2], in test [3], in test [5] and in test [6] was “inactive” in each case.

In the case of `COc1cccc(C2=NN(C(C)=O)C(c3cccs3)C2)c1` (configuration not stated), the Potency entry in test [1], in test [2], in test [3], in test [4], in test [5] and in test [6] was “inactive” throughout.

Regarding `O=C1c2ccccc2S(=O)(=O)c2cc(N3CCC4(CC3)OCCO4)ccc21`, the Potency result in test [1], in test [2], in test [3] and in test [5] was “inactive” each time. Moreover, the Potency in test [4] is 84.9 µM (active); in test [6], 14.1 µM (active).

For the molecule `COc1ccc(/C=C/C(=O)NC2CCS(=O)(=O)C2)cc1` (configuration not stated), the Potency result in test [1], in test [2], in test [3], in test [4], in test [5] and in test [6] was “inactive” each time.

`c1ccc(-n2nnnc2-n2ccnc2)cc1`: the Potency entry in test [1], in test [2], in test [3], in test [4], in test [5] and in test [6] was “inactive” in each case.

`CCOc1nc(C)cc(C)c1S(=O)(=O)c1ccc(Cl)cc1`: the Potency entry in test [1], in test [2] and in test [4] was “inactive” each time. In addition, the activation is -7.98% [at 17.1 µM, percent relative to cAMP agonist control] in test [3] and 9.26% [at 30.8 µM] in test [6]. Also, the activity change, negative = inhibition in test [5] is 0.426% [at 30.8 µM].

As to `C#CCOc1ccc(/C=C2/C(=O)N(c3cccc(C(=O)O)c3)N=C2C)cc1OC`, the Potency entry in test [1], in test [2] and in test [4] was “inactive” in each case. In addition, the activation in test [3] was 5.95% [at 17.1 µM, percent relative to cAMP agonist control]; in test [6], 10.5% [at 30.8 µM]. The activity change, negative = inhibition in test [5] is 6.78% [at 30.8 µM].

For the molecule `Cc1ccc(-n2nc3ccc(NC(=O)/C=C/c4ccco4)cc3n2)cc1`, the Potency in test [1] is 39.8 µM (active). Also, the Potency entry in test [2] and in test [4] was “inactive” in each case. For the same molecule, the activation was 5.31% [at 17.1 µM, percent relative to cAMP agonist control] in test [3] and 13.9% [at 30.8 µM] in test [6]. Also, the activity change, negative = inhibition in test [5] is 8.52% [at 30.8 µM].

Consider `CCCCC(=O)N(c1ccc(C(=O)O)cc1)c1nc(-c2ccc(Cl)cc2)c(CC)s1`, for which the Potency in test [1] is 50.1 µM (active). For the same molecule, the Potency result in test [2] and in test [4] was “inactive” throughout. The activation is 5.89% [at 17.1 µM, percent relative to cAMP agonist control] in test [3] and 19.6% [at 30.8 µM] in test [6]. Besides, the activity change, negative = inhibition in test [5] was -5.84% [at 30.8 µM].

In the case of `N#Cc1cc(C(=O)c2ccccc2O)cn(-c2nccs2)c1=O`, the Potency result in test [1] and in test [5] was “inactive” each time. Further, the Potency is 112 µM (active) in test [2], 100 µM (active) in test [3], 47.8 µM (active) in test [4] and 39.8 µM (active) in test [6].

As to `CC(OC(=O)c1nn(C)c(=O)c2ccccc12)C(=O)NC1CCCCC1C` (configuration not stated), the Potency entry in test [1], in test [2], in test [3], in test [4], in test [5] and in test [6] was “inactive” each time.

For the molecule `COC(=O)C(CC(=O)c1ccc(C)cc1)n1cccn1` (configuration not stated), the Potency result in test [1], in test [2], in test [3], in test [4], in test [5] and in test [6] was “inactive” in each case.
